In the library only some 9% were active in any assay of this set; here they are far more common.
HPGD block: blocks human HPGD enzyme activity; P15428; purified HPGD, NADH fluorescence kinetic, PGE2 substrate; Potency, µM, usual class: inhibitors; 150,000 tested, 4.3% active; AID 894; active means well fitted inhibition curve with a large enough effect, not every such curve was filed as active; inconclusive means small, poorly fitted or top-dose-only effect, or another doubt; inactive means no such curve, though single readings can be large or run the other way
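20 nM HPGD preincubated 15 min at room temperature with compound in 50 mM Tris-HCl pH 8, 0.01% Tween 20. Started with 1 mM NAD+ and 30 uM prostaglandin E2; NADH fluorescence (360/450 nm) read 5 times over 30-s intervals, last minus first.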
Luc counter: counter-screen: inhibitors of Kinase-Glo firefly luciferase | Kinase-Glo luciferase, ATP luminescence, 8 min | Potency, µM (top dose mostly 38.3 µM), usual class: inhibitors | 200,000 tested, 0.28% active; further: nearly all actives have a fitted effect of over 60% in size
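Compounds were added to a substrate mix at pH 7.2 (50 mM imidazole, 10 uM ATP, within the enzyme's linear range), followed by Kinase-Glo detection reagent; luminescence was measured after 8 minutes at ambient temperature.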
IMPase Li cell: IMPase inhibition in cells with lithium potentiation | CHO-M1 cells, IP1 TR-FRET (IP-One), carbachol + lithium | Potency, µM (titrated, usually from 59.4 µM), hits mostly inhibitors | 210,000 tested, 0.35% active | AID 1457;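 further: IP1 builds up when IMPase is blocked and the TR-FRET signal falls; nearly all actives have a fitted effect of over 50% in size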
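Test compounds were applied to CHO-M1 cells previously cultured for 16–30 h at 2000 per well. A small lithium amount accompanied them; after 30 min at 37C, IP1 was quantified by TR-FRET.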
Lamin A splicing: LMNA splicing modulation; AID 1487; HeLa LMNA splicing GFP/RFP minigene ratio, 48 h; Potency, µM (series often up to 46.1 µM), actives largely listed as inhibitors; 200,000 tested, 0.01% active; active means well fitted inhibition curve with a large enough effect in the signal ratio, with a control signal flat, not every such curve was filed as active; inconclusive means small, poorly fitted or top-dose-only effect, or effect the other way, or a change in a side signal; the % refers to the signal ratio
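Read-out is the ratio of GFP to DsRed2 object intensity, acquired by 488 nm laser-scanning cytometry on HeLa lamin A-EGFP minigene reporter cells. Compound incubation 48 hrs at 37 °C in Opti-MEM with 2% FBS; DMSO 0.5% final.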
ALDH1A1 inh: inhibitors of human aldehyde dehydrogenase 1A1; Potency, µM (series often up to 75.3 µM), actives largely listed as inhibitors; P00352; Purified ALDH1A1, NADH fluorescence, propionaldehyde substrate; 220,000 tested, 7.3% active; active means well fitted inhibition curve with a large enough effect, not every such curve was filed as active; inconclusive means small, poorly fitted or top-dose-only effect, or another doubt; inactive means no such curve, though single readings can be large or run the other way
Target sequence (P00352 whole entry, looked up): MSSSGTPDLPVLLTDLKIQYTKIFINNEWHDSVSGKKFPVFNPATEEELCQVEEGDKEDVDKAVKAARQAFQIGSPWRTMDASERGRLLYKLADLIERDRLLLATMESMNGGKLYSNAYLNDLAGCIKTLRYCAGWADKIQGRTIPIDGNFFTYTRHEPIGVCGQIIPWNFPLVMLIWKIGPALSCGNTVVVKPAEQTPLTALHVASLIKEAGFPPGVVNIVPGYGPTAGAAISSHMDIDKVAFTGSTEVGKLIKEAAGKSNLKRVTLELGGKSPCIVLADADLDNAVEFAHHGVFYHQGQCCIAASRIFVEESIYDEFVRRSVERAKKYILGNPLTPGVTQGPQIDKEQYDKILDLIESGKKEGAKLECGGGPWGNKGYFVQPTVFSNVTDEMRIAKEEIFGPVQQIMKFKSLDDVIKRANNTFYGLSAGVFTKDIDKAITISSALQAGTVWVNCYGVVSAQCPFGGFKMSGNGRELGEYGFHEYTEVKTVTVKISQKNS
Hits are given with their value; [ ] = another dose, or the depositor's remark. Unless noted, the call rests on the fitted dose curve; in most records, active means well fitted curve in the direction sought with a large enough effect; inconclusive means small, poorly fitted or top-dose-only effect, or another doubt; inactive means no such curve, though single readings can be large; an effect the other way counts as inactive or inconclusive.

What do the screens show for `O=C(CCc1ccccc1)NNC(=S)NC(=O)c1ccccc1`?
HPGD block: inactive; Luc counter: inactive; IMPase Li cell: inactive; Lamin A splicing: inactive; ALDH1A1 inh: 18µM

How did O=C(Nc1ccc(Br)c(Cl)c1)c1ccco1 do in these assays?
HPGD block: 22µM; Luc counter: inactive; IMPase Li cell: inactive; Lamin A splicing: inactive; ALDH1A1 inh: inactive

How did Cc1cc2c(cc1S(=O)(=O)NCc1ccc(F)cc1)OCC(=O)N2 do in these assays?
Lamin A splicing: inactive

Results for CN1CCN(c2ccc(Cl)cc2NC(=O)/C=C/c2ccc(F)cc2)CC1 ?
Luc counter: inactive; IMPase Li cell: inactive; Lamin A splicing: inactive; ALDH1A1 inh: inactive

Results for Cc1c(Cl)ccc2c1NC(=O)[C@]21N[C@@H](CCC(N)=O)[C@H]2C(=O)N(c3ccc(F)cc3)C(=O)[C@H]21 ?
HPGD block: inactive; Luc counter: inactive; IMPase Li cell: inactive; Lamin A splicing: inconclusive; ALDH1A1 inh: 14.1µM

What do the screens show for `N=C1/C(=C\c2ccc(SCc3ccco3)o2)C(=O)N=C2SC=NN12`?
HPGD block: 25µM; Luc counter: inactive; IMPase Li cell: inactive; Lamin A splicing: inactive; ALDH1A1 inh: 7.9µM

What do the screens show for `O=C(O)CC(C(=O)O)c1cn(Cc2ccccc2)c2ccccc12` (centres undefined)?
HPGD block: inactive; Luc counter: inactive; IMPase Li cell: inactive; Lamin A splicing: inactive; ALDH1A1 inh: 11µM

What do the screens show for `CCOC(=O)C1(CCCc2ccccc2)CCN(C(=O)C2CCCN(C(N)=O)C2)CC1` (centres undefined)?
Luc counter: inactive; IMPase Li cell: inactive; ALDH1A1 inh: inconclusive

Results for COc1cc(OC)cc(C(=O)NCCc2csc(-c3ccc(C(F)(F)F)cc3)n2)c1 ?
Lamin A splicing: inactive

What do the screens show for `O=C1CCCN1CCNC(=S)Nc1ccccc1`?
HPGD block: inactive; Luc counter: inactive; IMPase Li cell: inactive; Lamin A splicing: inactive; ALDH1A1 inh: inactive

How did COc1ccc(/C=c2\sc3nc(=O)c(C)nn3c2=O)c(OC)c1 do in these assays?
Luc counter: inactive; IMPase Li cell: inactive; Lamin A splicing: inactive; ALDH1A1 inh: 22µM

What do the screens show for `CCOC(=O)Cn1c(=NC(=O)c2ccc([N+](=O)[O-])s2)sc2ccccc21`?
HPGD block: inactive; Luc counter: inactive; IMPase Li cell: inactive; Lamin A splicing: inactive; ALDH1A1 inh: inactive

What do the screens show for `COc1cccc(C(C(=O)NC2CCCC2)N(CC2CCCO2)C(=O)Cc2cccs2)c1` (centres undefined)?
Luc counter: inactive; IMPase Li cell: inactive; Lamin A splicing: inactive; ALDH1A1 inh: inactive

Results for Cc1nn(CC(=O)N2CCN(C)CC2)c(=O)c2ccccc12 ?
Luc counter: inactive; IMPase Li cell: inactive; Lamin A splicing: inactive; ALDH1A1 inh: inactive

Results for CC(Oc1ncnc2ccccc12)C(=O)Nc1cccc(S(=O)(=O)N2CCOCC2)c1 (centres undefined) ?
HPGD block: inactive; Luc counter: inactive; IMPase Li cell: inactive; Lamin A splicing: inconclusive; ALDH1A1 inh: inactive

What do the screens show for `Cc1nn(C)cc1S(=O)(=O)N1CCN(Cc2cccc(Cl)c2)CC1`?
Luc counter: inactive; IMPase Li cell: inactive; Lamin A splicing: inactive; ALDH1A1 inh: 22.4µM

How did O=C(COC(=O)Cc1ccccc1F)Nc1ccc(Cl)cn1 do in these assays?
Luc counter: inactive; IMPase Li cell: inactive; Lamin A splicing: inconclusive; ALDH1A1 inh: 12.6µM

Results for Cn1c(SCC(=O)c2ccc3c(c2)NC(=O)CO3)nc2ccccc21 ?
Luc counter: inactive; IMPase Li cell: inactive; ALDH1A1 inh: inactive

What do the screens show for `CCCN(CCC)CCc1cccc2c1CC(=O)N2`?
HPGD block: inactive; Luc counter: inactive; IMPase Li cell: inactive; Lamin A splicing: inconclusive; ALDH1A1 inh: inactive

What do the screens show for `Cc1nc(N[C@@H](Cc2ccccc2)C(=O)O)c2oc3ccccc3c2n1`?
HPGD block: inactive; Luc counter: inactive; IMPase Li cell: inactive; Lamin A splicing: inactive[0.0737 µM]; ALDH1A1 inh: 18µM

How did COC(=O)NC(NC(=S)Nc1ccc([N+](=O)[O-])cc1)C(Cl)(Cl)Cl (centres undefined) do in these assays?
HPGD block: 31.6µM; Luc counter: inactive; IMPase Li cell: inactive; Lamin A splicing: inconclusive; ALDH1A1 inh: 20µM

How did CC1(C)C/C(=N\NC(=S)Nc2ccccc2F)c2cc(O)ccc2O1 do in these assays?
Luc counter: inactive; IMPase Li cell: inactive; Lamin A splicing: inconclusive; ALDH1A1 inh: inconclusive

What do the screens show for `CCNc1oc(-c2ccc(OC)cc2)nc1S(=O)(=O)c1ccc(Br)cc1`?
HPGD block: inactive; Luc counter: inactive; IMPase Li cell: inactive; Lamin A splicing: inactive; ALDH1A1 inh: inconclusive

What do the screens show for `Cc1cccc(/C(N)=N/OC(=O)c2ccc(F)cc2)c1`?
HPGD block: inactive; Luc counter: 11µM; IMPase Li cell: inactive; Lamin A splicing: inactive; ALDH1A1 inh: inactive

What do the screens show for `O=C(Nc1ccc(N2CCCCC2)c(Cl)c1)c1ccc(N2CCOCC2)c([N+](=O)[O-])c1`?
HPGD block: inactive; Luc counter: inactive; IMPase Li cell: inactive; Lamin A splicing: inactive[0.0737 µM]; ALDH1A1 inh: 8.9µM

Results for CCOC(=O)C1CCCN(Cc2cc(Br)ccc2OC)C1 (centres undefined) ?
HPGD block: inactive; Luc counter: inactive; IMPase Li cell: inactive; Lamin A splicing: inactive; ALDH1A1 inh: 10µM

How did COc1cc(CNC2CCCC2)cc(Cl)c1OCc1ccccc1F do in these assays?
HPGD block: inactive; Luc counter: inactive; IMPase Li cell: inactive; Lamin A splicing: inactive; ALDH1A1 inh: inactive

Results for Cc1ccc(S(=O)(=O)CC#CCOC(=O)c2ccc([N+](=O)[O-])cc2)cc1 ?
HPGD block: 13µM; Luc counter: inactive; IMPase Li cell: inactive; Lamin A splicing: inconclusive; ALDH1A1 inh: 1.1µM

How did CC1=NN(c2ccc([N+](=O)[O-])cc2)C(=O)/C1=C\N(C)C do in these assays?
HPGD block: inactive; Luc counter: 12.6µM; IMPase Li cell: inactive; Lamin A splicing: inactive; ALDH1A1 inh: inconclusive

What do the screens show for `Cn1nc(-c2ccc(OCC(=O)Nc3ccccc3)cc2)c2ccccc2c1=O`?
HPGD block: 28.2µM; Luc counter: inactive; IMPase Li cell: inactive; Lamin A splicing: inconclusive; ALDH1A1 inh: inactive

Results for O=c1c2ccccc2[nH]c(=S)n1CCN1CCCC1 ?
Luc counter: inactive; IMPase Li cell: inactive; Lamin A splicing: inactive; ALDH1A1 inh: inconclusive

Results for COc1ccc(-c2nc3c(c4c2C[C@H](c2ccccc2)OC4)CN(S(=O)(=O)c2ccc(C)cc2)CC3)c(C)c1 ?
HPGD block: inactive; Luc counter: inactive[7.66 µM]; IMPase Li cell: inactive; Lamin A splicing: inconclusive; ALDH1A1 inh: inconclusive

What do the screens show for `CC1=CN2C(=N)/C(=C/c3ccco3)C(=O)N=C2S1`?
HPGD block: inactive; Luc counter: inactive; IMPase Li cell: inactive; Lamin A splicing: inconclusive; ALDH1A1 inh: 13µM

How did COc1cc(C)c(C)cc1S(=O)(=O)N1CCN(Cc2ccccc2)CC1 do in these assays?
HPGD block: inactive; Luc counter: inactive; IMPase Li cell: inactive; Lamin A splicing: inactive; ALDH1A1 inh: inconclusive

What do the screens show for `Nc1c(N=Nc2ccc(-c3ccc(N=Nc4cc(S(=O)(=O)O)c5ccccc5c4N)cc3)cc2)cc(S(=O)(=O)O)c2ccccc12`?
HPGD block: 16µM; Luc counter: inconclusive; IMPase Li cell: inactive; ALDH1A1 inh: 25µM

High-throughput results deposited in PubChem BioAssay by National Center for Advancing Translational Sciences (NCATS).
